Results filed as inconclusive are left out. Where a call stands in place of a potency, no number is given. Active and inactive are the calls of the source. Calls come from the whole dose curve; as a rule, active = well fitted curve in the direction sought with a large enough effect; inconclusive = small, poorly fitted or top-dose-only effect, or another doubt; inactive = no such curve, though single readings can be large; an effect the other way counts as inactive or inconclusive.
Experiments:
[1] = HPAF-II 24hr Apoptosis Induction qHTS against the NCATS CANVASS Library (AID 1347356)
Method in brief: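 Luminescent caspase-3/7 signal (DEVD substrate, Caspase-Glo) served as read-out, taken 15 min after reagent addition to HPAF-II cells exposed 24 h to compounds.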

[2] = HEK293 18hr Apoptosis Induction qHTS against the NCATS CANVASS Library (AID 1347357)
Method in brief: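 Luminescent caspase-3/7 signal is measured in HEK293 cells exposed for 18 hours to an 11-point concentration series; doxorubicin serves as the plate control.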

[3] = HPAF-II 12hr Apoptosis Induction qHTS against the NCATS CANVASS Library (AID 1347358); note: potency is the fitted concentration of half-maximal effect
Method in brief: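 500 HPAF-II cells/well; cmpds 11-pt; 12 hr, 37 degrees C/5% CO2; Caspase-Glo 3/7 added, 15 min RT dark; luminescence read. Doxorubicin titration as control.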

[4] = HEK293 24hr Apoptosis Induction qHTS against the NCATS CANVASS Library (AID 1347359)
Method in brief: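 HEK293 cells (500/well, DMEM + 10% FBS) were exposed to compounds in an 11-point series for 24 hours at 37 degrees C, then caspase-3/7 activity was read by Caspase-Glo DEVD luciferase luminescence after 15 min.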

[5] = HPAF-II 18hr Apoptosis Induction qHTS against the NCATS CANVASS Library (AID 1347360); note: potency is the fitted concentration of half-maximal effect
Method in brief: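 Apoptosis was scored as caspase-3/7 activity in HPAF-II pancreatic cancer cells treated 18 hours with an 11-point concentration series.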

[6] = tested on: NAD(P)H diaphorase (Clostridium kluyveri); assay: Diaphorse counterscreen qHTS: Assay Interference Panel against the NCATS CANVASS Library (AID 1347362); note: potency is the fitted concentration of half-maximal effect
Method in brief: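 Clostridium kluyveri diaphorase in PBS with 0.01% Tween-20 was preincubated 15 min at room temperature in the dark with compounds (11-point series). Resorufin fluorescence (ex 525/20, em 598/25) was read 5 min after adding resazurin/NADH.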

[7] = SDT Cancer Cell Toxicity qHTS against the NCATS CANVASS Library (AID 1347365); note: nearly all actives have a fitted effect of over 60% in size; note: potency is the fitted concentration of half-maximal effect
Method in brief: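 qHTS, SDT dog glioma line, 500 cells/well; cpds 11 pts; 72 hr, 37C, 5% CO2; CellTiterGlo ATP luminescence.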

[8] = qHTS for ATAD5 Agonist screened against the NCATS CANVASS Library (AID 1347367);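 note: luciferase reporter driven by ATAD5 which rises upon DNA damage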
Method in brief: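 Step one plated reporter cells and let them acclimate 5hr. Step two pinned compounds with MMS as positive and 0.46% DMSO as negative control. After 16hr incubation, fluorescence viability then luminescence were read.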

[9] = MCF7 Cancer Cell Toxicity qHTS against the NCATS CANVASS Library (AID 1347369); note: potency is the fitted concentration of half-maximal effect
Method in brief: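 Cytotoxicity is measured by ATP content: MCF7 cells at 500 per well receive an 11-point compound series and, after 72 hr at 37C, are lysed with CellTiterGlo for luminescence.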

[10] = qHTS for ATAD5 Antagonist screened against the NCATS CANVASS Library (AID 1347370); note: nearly all actives have a fitted effect of over 65% in size; note: potency is the fitted concentration of half-maximal effect
Method in brief: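 HEK293T cells with stably integrated ATAD5-luciferase reporter, 2000/well, 5 h attachment; compounds plus 10 µM 5-fluorouridine, 16 h at 37 °C. Luciferase luminescence read, with CellTiter-Fluor viability read first.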

[11] = J3T Cancer Cell Toxicity qHTS against the NCATS CANVASS Library (AID 1347371); note: potency is the fitted concentration of half-maximal effect
Method in brief: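 Cells plated at 500 per well, compounds pin-transferred, plates incubated 72 hr at 37C, then CellTiterGlo added and luminescence read to measure ATP content.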

[12] = molecular target: Nuclear receptor subfamily 1 group I member 3 (Homo sapiens) (UniProt Q14994); assay: qHTS for Constitutive Androstane Receptor (CAR) Agonist screened against the NCATS CANVASS Library (AID 1347373);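 note: every well also contained 1.5 µM PK11195 alongside the test compound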; note: potency is the fitted concentration of half-maximal effect
Method in brief: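 HepG2-hCAR-CYP2B6 cells, 2500/well, attached 4hr; cpd + PK11195 1.5uM final; 24hr 37C 5% CO2. CellTiter-Fluor viability read, then ONE-Glo luminescence for CAR activation.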

[13] = qHTS for Hypoxia signaling pathway (HIF-1) agonists against the NCATS CANVASS Library (AID 1347375)
Method in brief: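 ME-180 HRE-bla reporter cells; 2,000/well, 0.5% dialyzed FBS; cpd added after 5 h, 17 h 37C/5% CO2; CCF4-AM 2 h RT; FRET 460/530 nm; CellTiter-Glo viability same wells, 30 min.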

[14] = qHTS for H2AX Agonists against the NCATS CANVASS Library (AID 1347378);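 note: phospho-H2AX S139 level in CHO-K1 lysates by TR-FRET emission ratio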
Method in brief: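 Following overnight seeding, CHO-K1 cells are incubated with a concentration series of compound for 3 hr at 37C (final DMSO 0.76%). Cells are then lysed, detection antibodies added, and emission ratio 665/620 nm recorded after 24 hr at room temperature.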

[15] = qHTS for Inflammasome Signaling Inhibitors: IL-1-beta AlphaLISA screen against the NCATS CANVASS Library (AID 1347379);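 note: human THP-1 cells primed with LPS then triggered with ATP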;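 for potency: secreted IL-1B measured as AlphaLISA emission at 615 nm; potency is the fitted concentration of half-maximal effect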
Method in brief: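 THP-1 cells pretreated 1 hr with compound (up to 57.5 uM final), then stimulated with LPS (250 ng/mL final) and ATP (1.25 mM final). Secreted IL-1B measured by AlphaLISA after 16 hr; glyburide as positive control.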

[16] = qHTS for Activators of p53 Stress Response Pathway screened against the NCATS CANVASS Library (AID 1347388); note: potency is the fitted concentration of half-maximal effect
Method in brief: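 p53RE-bla HCT-116 cells (4000/well) were plated 5 h at 37C, exposed to compounds for 16 h at 37C over an 11-point concentration series, then loaded with CCF4 for 2 h at room temperature; 460/530 nm emission ratio read.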

[17] = qHTS assay for small molecule disruptors of mitochondrial membrane potential screened against the NCATS CANVASS Library (AID 1347389); note: nearly all actives have a fitted effect of over 60% in size; note: potency is the fitted concentration of half-maximal effect
Method in brief: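 HepG2, 2,000 cells/well, attached overnight; compound 1 hr, 37C, 5% CO2; Mito-MPS dye 30 min, 37C; fluorescence 535 nm (monomer) and 590 nm (aggregate); decreased 590/535 ratio = depolarization.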

[18] = qHTS for activators of dead-cell proteases activity screened against the NCATS CANVASS Library (AID 1347392);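 note: luminescence from protease leaking out of membrane-damaged cells cleaving impermeant substrate; rising signal means more cytotoxicity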
Method in brief: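 HepG2 cells (2000/well) attached 18 h at 37C, then exposed 5 h to compounds (11-point qHTS). Dead-cell protease activity read as luminescence from cell-impermeant AAF-aminoluciferin substrate after 15 min at room temperature.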

[19] = qHTS for inhibitors of Wild type Zika virus screened against the NCATS CANVASS Library (AID 1347396);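 note: ATP luminescence of surviving cells so rescue from viral cell killing; series mostly up to about 46 µM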
Method in brief: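 Vero 766 (African green monkey) cells, 1000 per well, attached overnight, then compounds were added in an 11-point series before wild-type Zika virus infection. After 72 h at 37C, cell viability was read as CellTiter Glo luminescence.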

[20] = HEK-293 Cancer Cell Toxicity qHTS against the NCATS CANVASS Library (AID 1347355); note: nearly all actives have a fitted effect of over 65% in size; note: potency is the fitted concentration of half-maximal effect
Method in brief: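 Luminescent ATP read-out (CellTiter-Glo, 15min at room temperature) measures survival after cells face an 11-point compound series for 72 hours at 37 degrees C/5% CO2.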

Nuclear receptor subfamily 1 group I member 3 (Homo sapiens), sequence (Q14994 whole entry, looked up): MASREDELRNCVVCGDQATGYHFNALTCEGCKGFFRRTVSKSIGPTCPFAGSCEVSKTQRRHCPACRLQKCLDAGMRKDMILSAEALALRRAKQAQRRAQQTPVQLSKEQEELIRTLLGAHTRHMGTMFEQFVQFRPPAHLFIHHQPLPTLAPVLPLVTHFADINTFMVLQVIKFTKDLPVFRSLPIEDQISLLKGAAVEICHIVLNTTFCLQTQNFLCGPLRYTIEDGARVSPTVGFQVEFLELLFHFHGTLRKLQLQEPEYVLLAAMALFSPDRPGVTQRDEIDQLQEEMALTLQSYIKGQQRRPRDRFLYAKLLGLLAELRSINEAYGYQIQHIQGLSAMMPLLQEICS

| SMILES | outcome [1] | Potency [2] | Potency [3] | Potency [4] | Potency [5] | Potency [6] | Potency [7] | Potency [8] | Potency [9] | Potency [10] | Potency [11] | Potency [12] | outcome [13] | Potency [14] | Potency [15] | Potency [16] | Potency [17] | Potency [18] | outcome [19] | Potency [20] |
| --- | --- | --- | --- | --- | --- | --- | --- | --- | --- | --- | --- | --- | --- | --- | --- | --- | --- | --- | --- | --- |
| COc1cc2c(cc1OC)[C@@H](c1ccc3c(c1)OCO3)C(C)C(C)C2=O (stereo not given in full) | inactive | inactive | inactive | inactive | inactive | inactive | inactive | inactive | inactive | 26.3 µM (active) | inactive | 18.6 µM (active) | inactive | inactive | inactive | inactive | inactive | inactive | inactive | – |
| C/C=C/C1C=CC2CC(C)CC(C)C2C1C(=O)CC(=O)NC(CO)C/C=C/CCCCC (stereo not given) | inactive | inactive | inactive | inactive | inactive | – | 1.48 µM (active) | inactive | – | 23.4 µM (active) | inactive | inactive | inactive | inactive | – | inactive | – | inactive | inactive | – |
| CC(C)[C@]12CC[C@@]3(C)[C@H](C)CC[C@H](O)[C@@]3(CC1)c1cc3c(cc12)[nH]c1ccccc13 | inactive | inactive | inactive | inactive | inactive | inactive | inactive | inactive | inactive | inactive | inactive | inactive | inactive | inactive | inactive | inactive | 11.7 µM (active) | inactive | inactive | – |
| C=C1CC[C@@H](O[C@H]2C[C@@](O)([C@H](C)NC(=O)c3[nH]c(C)c(Cl)c3Cl)[C@H](O)[C@@H](C)O2)[C@@H]2C=C[C@H](C)C(/C(O)=C3/C(=O)[C@H](C(C)C)N([C@@H]4O[C@H](C)[C@H](OC(N)=O)[C@H](OC(C)=O)[C@@H]4OC)C3=O)[C@@H]12 (stereo not given in full) | inactive | inactive | inactive | inactive | inactive | inactive | inactive | inactive | inactive | inactive | inactive | inactive | inactive | inactive | inactive | – | 16.6 µM (active) | inactive | inactive | inactive |
| C/C=C(/C)c1cc(O)c(C)c2c1Oc1cc(O)cc(C)c1C(=O)O2 | inactive | inactive | inactive | inactive | inactive | inactive | inactive | inactive | inactive | – | inactive | inactive | inactive | inactive | inactive | – | 10.5 µM (active) | inactive | inactive | inactive |
| CC(C)C[C@@H]1c2c(O)c(C=O)c(O)c(C=O)c2O[C@]2(C)C=C[C@@H](C(C)C)C[C@H]12 | inactive | inactive | inactive | inactive | inactive | inactive | inactive | inactive | inactive | – | inactive | inactive | inactive | inactive | inactive | – | inactive | inactive | inactive | inactive |
| COc1cc(/C=C/C(=O)OC[C@@H](Cc2ccc(O)c(OC)c2)[C@@H](COC(=O)/C=C/c2ccc(O)c(OC)c2)Cc2ccc(O)c(OC)c2)ccc1O | – | – | 11.8 µM (active) | – | 8.33 µM (active) | inactive | – | inactive | – | 1.48 µM (active) | inactive | inactive | – | inactive | 15.3 µM (active) | inactive | 7.41 µM (active) | – | – | 11.8 µM (active) |
| CC[C@H]1[C@H](C)[C@H](c2cc(OC)c(OC)cc2OC)[C@@H](C)[C@H](c2cc(OC)c(OC)cc2OC)[C@@]12C=C(OC)C(=O)C=C2OC | inactive | – | inactive | – | inactive | 21.6 µM (active) | – | inactive | inactive | – | inactive | inactive | inactive | inactive | – | inactive | – | inactive | inactive | 18.7 µM (active) |
| C/C=C(/C)c1c(Cl)c(OC)c(C)c2c1Oc1c(Cl)c(O)c(Cl)c(C)c1C(=O)O2 | inactive | inactive | inactive | inactive | inactive | – | inactive | inactive | – | – | – | inactive | inactive | inactive | inactive | – | 2.63 µM (active) | inactive | – | inactive |
| COc1ccc2[nH]c3c(c2c1)CCN1C[C@H]2C[C@@H](OC(=O)c4cc(OC)c(OC)c(OC)c4)[C@H](OC)[C@@H](OC)[C@H]2C[C@H]31 | inactive | inactive | inactive | inactive | inactive | – | 0.526 µM (active) | inactive | – | 6.6 µM (active) | inactive | – | inactive | inactive | inactive | inactive | – | inactive | inactive | 20.9 µM (active) |
| O[C@H]1c2ccccc2-c2c3c(cc4c2[C@@H]1NCC4)OCO3 | inactive | inactive | inactive | inactive | inactive | – | 18.7 µM (active) | inactive | 29.4 µM (active) | – | inactive | inactive | inactive | inactive | 24.3 µM (active) | 13.2 µM (active) | – | inactive | – | – |
| C=C[C@@]1(C)CC[C@@H]([C@H](C)C(=O)/C=C/C(C)(C)O)O1 | inactive | inactive | inactive | inactive | inactive | inactive | – | inactive | inactive | – | 23.5 µM (active) | – | inactive | inactive | – | inactive | inactive | inactive | inactive | 26.4 µM (active) |

Source: PubChem BioAssay (NCATS)
